# Test results published in PubChem BioAssay AID488969 (Vanderbilt High Throughput Screening Facility, 2010).
# Over roughly 110,000 compounds, “z-score” has its median near -0.1; the highest 2% begin near 2. The sample holds the highest values, similar compounds and a random draw of the others, so the mix is not that of the screen. Calls of active or inactive are those of the source.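 The calls were made as follows: active = z-score in the third read window above 3 or below -3; inactive = the rest.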
# Molecular target: Metabotropic glutamate receptor 8 (Rattus norvegicus) (UniProt P70579)
# Experiment: rat mGluR8 modulators via GIRK flux, primary screen, cell-based, thallium flux, HTS (AID 488969)
# Conditions: HEK293 rat mGluR8, GIRK (G protein-gated inwardly rectifying potassium channel) thallium flux, FluoZin2; at 10 µM; stronger effect = higher value
# Metabotropic glutamate receptor 8 (Rattus norvegicus), sequence (P70579 whole entry, looked up): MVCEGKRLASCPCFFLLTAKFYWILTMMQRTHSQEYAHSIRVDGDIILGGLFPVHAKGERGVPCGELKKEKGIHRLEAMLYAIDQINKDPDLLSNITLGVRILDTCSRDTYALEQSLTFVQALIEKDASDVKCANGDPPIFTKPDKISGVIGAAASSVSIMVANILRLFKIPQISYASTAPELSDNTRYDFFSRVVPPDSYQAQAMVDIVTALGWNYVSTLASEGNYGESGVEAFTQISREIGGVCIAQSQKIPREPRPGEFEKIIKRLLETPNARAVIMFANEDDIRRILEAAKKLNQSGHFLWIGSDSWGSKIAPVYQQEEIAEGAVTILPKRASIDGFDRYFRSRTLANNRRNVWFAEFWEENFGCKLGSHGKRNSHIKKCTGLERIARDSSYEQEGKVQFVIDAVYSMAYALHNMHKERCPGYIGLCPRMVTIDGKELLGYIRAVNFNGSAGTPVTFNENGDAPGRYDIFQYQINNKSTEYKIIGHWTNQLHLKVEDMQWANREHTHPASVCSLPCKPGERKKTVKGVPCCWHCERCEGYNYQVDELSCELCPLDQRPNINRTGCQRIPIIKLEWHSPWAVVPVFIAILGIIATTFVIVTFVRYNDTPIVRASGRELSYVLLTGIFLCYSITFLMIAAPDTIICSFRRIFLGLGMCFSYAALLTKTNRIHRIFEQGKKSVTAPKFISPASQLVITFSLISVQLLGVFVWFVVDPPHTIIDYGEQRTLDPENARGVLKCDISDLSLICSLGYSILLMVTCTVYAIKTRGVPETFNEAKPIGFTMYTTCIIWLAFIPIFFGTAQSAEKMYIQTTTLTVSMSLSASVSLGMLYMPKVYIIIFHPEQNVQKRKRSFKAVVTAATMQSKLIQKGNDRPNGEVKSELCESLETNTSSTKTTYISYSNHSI
row,Structure (SMILES),z-score
1,Cc1cc(C(=O)N2CCC3(CC2)OCCO3)cs1,0.652
2,Nc1c(C(=O)OCc2ccccc2)c2nc3ccccc3nc2n1Cc1cccs1,0.248
3,Oc1ccc(C2NCc3ccccc3-n3cccc32)cc1Cl (stereo not drawn),1.68
4,CC(C)CN(CC(C)C)c1ccc(C=C2C(=O)NC(=S)NC2=O)cc1[N+](=O)[O-],2.35
5,C1=C(c2c[nH]c3ccccc23)CCNC1,1.29
6,COc1cccc(-n2c(O)c(C=NCc3ccc4c(c3)OCO4)c(=O)[nH]c2=O)c1,-0.566
7,Cn1cccc1/C=C1\C(=O)NC(=O)N(CCC2=CCCCC2)C1=O,-0.117
8,Cc1ccc(C(O)(C(=O)NNC(=O)CN2CCN(C)CC2)c2ccc(C)cc2)cc1,-0.00637
9,CNC(=O)OCCc1n(C)cc[n+]1C,-0.193
10,O=C(c1cc2ccccn2n1)N1CCC2(CC1)OCCO2,4 (active)
11,CC/C(=N\Nc1cccc2ccccc12)c1c(O)[nH]c(=O)[nH]c1=O,-0.114
12,O=c1c(C=NCc2cccs2)c(O)n(C2CCCCC2)c(=O)n1C1CCCCC1,-0.421
13,CCN1CCN(c2ncnc3ccc(Br)cc23)CC1,0.327
14,CCC(CC)C1C(C#N)=C(N)Oc2c1c(=O)oc1ccccc21 (stereo not drawn),-0.103
15,CCCCn1c(O)c(C(C)=NCCCN(C)C)c(=O)[nH]c1=O,0.319
16,N=c1c[n+](CC23CC4CC(CC(C4)C2)C3)[n-]o1,2.09
17,c1ccc2c(CNC3CCCCC3)c[nH]c2c1,4.16 (active)
18,O=C(NC(=C(Cl)Cl)P(=O)(c1ccccc1)c1ccccc1)c1ccccc1,-0.29
19,O=C(c1cc([N+](=O)[O-])ccc1N1CCNCC1)N1CCOCC1,-0.253
20,CN1CCN(Cc2nnc3n2-c2ccc(Cl)cc2C(c2ccccc2)=NC3)CC1,-0.238
21,CC(=NCC1CCCO1)c1c(O)n(-c2ccc(Cl)cc2)c(=O)[nH]c1=O (stereo not drawn),-1.18
22,COc1ccc(C2NCc3ccccc3-n3cccc32)cc1 (stereo not drawn),2.1
23,O=C(COc1ccccc1)N1CCN(C/C=C/c2ccccc2)CC1,0.702
24,N=Cc1c(O)n(-c2cccc(Cl)c2)c(=O)[nH]c1=O,0.745
25,CNCC1(c2ccccc2)CCCC1,0.566

row,Structure (SMILES),z-score
1,CCOC(=O)C1=C(NC(=S)NC(=O)c2ccccc2)c2ccccc2CC12CCCC2,2.46
2,O=C(c1ccccc1F)c1cn(Cc2ccccc2)c2ccccc12,-0.253
3,CCC(COC(=O)NC)NC(=O)Oc1cccc(C)c1 (stereo not drawn),-0.336
4,COc1cc(C2NCc3ccccc3-n3cccc32)ccc1O (stereo not drawn),1.55
5,CC1(C)CN=C(Nc2ccc(F)c(F)c2)S1,-0.117
6,Cc1ccccc1C1=NCC(=S)Nc2ccc(Cl)cc21,4.39 (active)
7,CCOP(=O)(OCC)C(C)(C)NC(=O)C(Cl)(Cl)Cl,0.176
8,CC(=NCCC(c1ccccc1)c1ccccc1)c1c(O)n(C)c(=O)n(C)c1=O,-0.488
9,CCN(CC)c1ccc(N=Cc2c(O)n(-c3ccc(Cl)cc3)c(=O)[nH]c2=O)cc1,0.126
10,O=C1CN=C(c2ccccc2)c2ccccc2N1Cc1ccc(C(F)(F)F)cc1,0.646
11,CNCC(O)c1cccc(OC(=O)c2ccccc2C)c1 (stereo not drawn),2.34
12,CN1CCCC1C(O)(c1ccccc1)c1ccccc1 (stereo not drawn),-0.0177
13,O=C(c1cc2ccccc2oc1=O)N1CCC2(CC1)OCCO2,0.602
14,O=C(COc1ccccc1)c1cn(Cc2ccccc2)c2ccccc12,-0.418
15,CC12CN3CC(C)(CN(C1)C3c1ccco1)C2=O (stereo not drawn),0.289
16,CC1CCC(NCCc2ccc3c(c2)OCO3)CC1 (stereo not drawn),0.00241
17,CN1CCC(N(C)c2nc(-c3ccc([N+](=O)[O-])cc3)nc3ccccc23)CC1,0.562
18,Cc1nn(Cc2ccccc2)c(C)c1C=C1C(=O)NC(=S)NC1=O,-0.287
19,CC(C)N1C(=O)/C(=C/C=C/c2ccco2)C(=O)N(Cc2ccco2)C1=O,6.08 (active)
20,CC(=O)Nc1ccc(OC(=O)c2ccccc2N)cc1,0.06
21,Cc1ccccc1C(O)(Cc1ccccc1)C1CN2CCC1CC2 (stereo not drawn),-0.323
22,CCS(=O)(=O)NCc1nnc2n1-c1ccc(Cl)cc1C(c1ccccc1)=NC2,-0.148
23,CC(=NCC1CCCO1)c1c(O)n(-c2ccccc2)c(=O)[nH]c1=O (stereo not drawn),0.0257
24,Cn1c(O)c(C=NCCN2CCNCC2)c(=O)n(C)c1=O,-0.337
25,CN1/C(=C\C=Nc2ccccc2)C(C)(C)c2ccccc21,-0.319

row,Structure (SMILES),z-score
1,CCOc1ccc(CC2C(=O)NC(=O)N(c3ccc(CC)cc3)C2=O)cc1 (stereo not drawn),-0.531
2,CCC(=NCc1ccc(F)cc1)c1c(O)n(C)c(=O)n(C)c1=O,-0.274
3,Cn1c(O)c(C=NCc2ccco2)c(=O)n(C)c1=O,-0.19
4,Cc1ccc(N(C)C(=O)Oc2ccc(C(=O)c3ccc(Cl)cc3)cc2)cc1,0.23
5,O=C(O)C1(c2ccc(Cl)cc2)CCC1,-0.279
6,CC(C)OC12Oc3ccccc3C=C1N1CCC2CC1 (stereo not drawn),1.77
7,COc1ccc(CC2C(=O)NC(=O)NC2=O)c(OC)c1,13.6 (active)
8,Cc1ccc(Cc2c(C)nc3nc(SCC(=O)N4CCC5(CC4)OCCO5)nn3c2C)cc1,-0.0184
9,CCOC(=O)N(C)c1ccc(C(O)(C(=O)OCC)C(F)(F)F)cc1 (stereo not drawn),-0.0433
10,CNC(=O)OCCc1nccn1C,3.02 (active)
11,O=C(C1CCCN(c2nnc(-n3cccc3)s2)C1)N1CCC2(CC1)OCCO2 (stereo not drawn),0.546
12,CC12CCCCC1=[N+]([O-])CN2O (stereo not drawn),0.377
13,CC(=O)N1CC(=O)Nc2ccc(Cl)cc2C1c1ccc(F)cc1 (stereo not drawn),-0.284
14,OC(Cc1ccccc1)(c1ccccc1)C1CN2CCC1CC2 (stereo not drawn),2
15,S=C1CN=C(c2ccccc2)c2cc(Cl)ccc2N1,4.29 (active)
16,CN1/C(=C\C=C\C2=[N+](C)c3ccc4ccccc4c3C2(C)C)C(C)(C)c2ccccc21,5.85 (active)
17,O=C(c1cc2nc(-c3ccccc3)cc(-c3ccccc3)n2n1)N1CCC2(CC1)OCCO2,-0.525
18,O=c1[nH]c(=O)n(C2CCCCCC2)c(O)c1C=NC1CCN(Cc2ccccc2)CC1,-0.182
19,O=C(NC(Cc1ccccc1)C(=O)N1CCC2(CC1)OCCO2)C1CCCCC1 (stereo not drawn),0.317
20,Cc1cccc(N2C(=O)NC(=O)/C(=C\c3cc(C)n(-c4sc5c(c4C#N)CCCC5)c3C)C2=O)c1C,0.0132
21,Cc1cc(C=C2C(=O)NC(=S)NC2=O)c(C)n1-c1ccc2c(c1)OCO2,-0.495
22,CCOC(=O)C1CCN(/C=C2/C(=O)NC(=O)N(c3ccc(OCC)cc3)C2=O)CC1,0.14
23,CC1=NN(c2ccccc2)C(=O)C1/C=C1/C(=O)NC(=O)N(c2cccc(C)c2)C1=O (stereo not drawn),-0.395
